Laboratory results from the supplement of paper PMC10849652.
The full data set covers some 7,900 targets. This sample favours those with a hit. About 0.6% of all pairs of compound and target were hits.

The targets below were run with CCn1c(C(=O)N(C2CC2)C2CC2)cc2c3c(ncn3C)c(Nc3cc(C)n(C)n3)nc21 (assay: log2 fold change, soluble protein after heating vs DMSO (PISA); higher = thermal stabilisation; K562 cells, 10 uM, 30 min; active = over 0.2 and 3.5 SD of the protein, either way, in both replicates (recomputed)).
Outline: (§1)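 K562 cells at 2×10^6 cells/mL were exposed to 10 μM compound for 30 min, then aliquots were heated for 3 min across 48°C-58°C, pooled, and extracted in PBS containing 0.5% NP-40 at 4°C. The supernatant after 21,000xg for 90 min was taken as soluble protein and measured by TMTpro 16plex LC-MS/MS with channel sums equalised. Thermal stability is reported relative to control samples, with values from duplicates. Fold changes are given on a log2 scale.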

Chain of UniProt Q969N2 (Q969N2 whole entry, looked up): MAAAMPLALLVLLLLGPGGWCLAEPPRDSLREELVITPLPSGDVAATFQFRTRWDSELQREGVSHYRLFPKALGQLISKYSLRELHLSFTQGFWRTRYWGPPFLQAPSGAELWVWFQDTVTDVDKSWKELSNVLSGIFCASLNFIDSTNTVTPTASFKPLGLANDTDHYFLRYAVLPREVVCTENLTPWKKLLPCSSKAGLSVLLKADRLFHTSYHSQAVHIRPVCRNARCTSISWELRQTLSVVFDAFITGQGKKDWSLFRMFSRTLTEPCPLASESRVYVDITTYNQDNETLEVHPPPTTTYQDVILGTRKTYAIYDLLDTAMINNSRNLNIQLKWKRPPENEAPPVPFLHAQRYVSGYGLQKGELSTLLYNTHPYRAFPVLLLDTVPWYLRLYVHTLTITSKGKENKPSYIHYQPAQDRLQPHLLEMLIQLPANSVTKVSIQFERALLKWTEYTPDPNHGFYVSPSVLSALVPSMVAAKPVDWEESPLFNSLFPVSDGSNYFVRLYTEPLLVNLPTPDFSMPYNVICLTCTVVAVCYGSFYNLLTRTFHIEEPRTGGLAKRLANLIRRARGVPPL
Chain of UniProt P14618 (P14618 whole entry, looked up): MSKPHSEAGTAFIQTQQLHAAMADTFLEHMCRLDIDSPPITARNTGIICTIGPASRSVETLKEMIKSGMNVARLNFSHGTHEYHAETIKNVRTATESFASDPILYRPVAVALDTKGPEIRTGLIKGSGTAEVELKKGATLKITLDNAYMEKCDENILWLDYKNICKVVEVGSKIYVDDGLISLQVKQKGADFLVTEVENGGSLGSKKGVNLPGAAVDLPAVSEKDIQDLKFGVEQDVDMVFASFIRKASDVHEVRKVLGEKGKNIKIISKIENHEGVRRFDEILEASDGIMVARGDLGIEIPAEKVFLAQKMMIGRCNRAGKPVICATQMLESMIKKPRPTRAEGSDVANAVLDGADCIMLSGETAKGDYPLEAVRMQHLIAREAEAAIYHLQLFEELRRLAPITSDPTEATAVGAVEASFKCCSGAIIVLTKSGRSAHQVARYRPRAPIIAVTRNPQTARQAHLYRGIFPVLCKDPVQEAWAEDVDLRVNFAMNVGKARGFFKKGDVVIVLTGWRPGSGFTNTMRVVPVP
Chain of UniProt P06737 (P06737 whole entry, looked up): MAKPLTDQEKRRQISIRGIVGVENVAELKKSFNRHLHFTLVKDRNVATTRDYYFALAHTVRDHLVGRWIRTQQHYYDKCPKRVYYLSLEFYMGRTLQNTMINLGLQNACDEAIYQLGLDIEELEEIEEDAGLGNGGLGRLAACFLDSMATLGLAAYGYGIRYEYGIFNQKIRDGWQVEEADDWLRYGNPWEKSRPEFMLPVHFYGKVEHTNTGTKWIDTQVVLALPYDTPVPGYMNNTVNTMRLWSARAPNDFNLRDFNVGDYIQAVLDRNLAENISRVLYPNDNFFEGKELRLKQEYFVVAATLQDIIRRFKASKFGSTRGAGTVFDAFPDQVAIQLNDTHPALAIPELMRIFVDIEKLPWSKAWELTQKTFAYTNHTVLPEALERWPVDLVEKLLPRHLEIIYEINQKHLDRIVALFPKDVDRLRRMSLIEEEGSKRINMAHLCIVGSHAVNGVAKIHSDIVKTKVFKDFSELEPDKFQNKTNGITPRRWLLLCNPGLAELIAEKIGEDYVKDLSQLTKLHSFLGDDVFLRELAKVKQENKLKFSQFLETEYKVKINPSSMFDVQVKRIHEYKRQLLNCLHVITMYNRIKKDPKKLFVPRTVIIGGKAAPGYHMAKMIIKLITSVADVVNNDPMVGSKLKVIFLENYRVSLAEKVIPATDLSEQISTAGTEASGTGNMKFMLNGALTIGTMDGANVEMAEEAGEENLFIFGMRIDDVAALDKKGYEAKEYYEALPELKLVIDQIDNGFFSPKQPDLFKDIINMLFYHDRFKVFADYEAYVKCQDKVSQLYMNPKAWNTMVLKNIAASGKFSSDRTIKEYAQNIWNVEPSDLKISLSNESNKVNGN
Chain of UniProt P09884 (P09884 whole entry, looked up): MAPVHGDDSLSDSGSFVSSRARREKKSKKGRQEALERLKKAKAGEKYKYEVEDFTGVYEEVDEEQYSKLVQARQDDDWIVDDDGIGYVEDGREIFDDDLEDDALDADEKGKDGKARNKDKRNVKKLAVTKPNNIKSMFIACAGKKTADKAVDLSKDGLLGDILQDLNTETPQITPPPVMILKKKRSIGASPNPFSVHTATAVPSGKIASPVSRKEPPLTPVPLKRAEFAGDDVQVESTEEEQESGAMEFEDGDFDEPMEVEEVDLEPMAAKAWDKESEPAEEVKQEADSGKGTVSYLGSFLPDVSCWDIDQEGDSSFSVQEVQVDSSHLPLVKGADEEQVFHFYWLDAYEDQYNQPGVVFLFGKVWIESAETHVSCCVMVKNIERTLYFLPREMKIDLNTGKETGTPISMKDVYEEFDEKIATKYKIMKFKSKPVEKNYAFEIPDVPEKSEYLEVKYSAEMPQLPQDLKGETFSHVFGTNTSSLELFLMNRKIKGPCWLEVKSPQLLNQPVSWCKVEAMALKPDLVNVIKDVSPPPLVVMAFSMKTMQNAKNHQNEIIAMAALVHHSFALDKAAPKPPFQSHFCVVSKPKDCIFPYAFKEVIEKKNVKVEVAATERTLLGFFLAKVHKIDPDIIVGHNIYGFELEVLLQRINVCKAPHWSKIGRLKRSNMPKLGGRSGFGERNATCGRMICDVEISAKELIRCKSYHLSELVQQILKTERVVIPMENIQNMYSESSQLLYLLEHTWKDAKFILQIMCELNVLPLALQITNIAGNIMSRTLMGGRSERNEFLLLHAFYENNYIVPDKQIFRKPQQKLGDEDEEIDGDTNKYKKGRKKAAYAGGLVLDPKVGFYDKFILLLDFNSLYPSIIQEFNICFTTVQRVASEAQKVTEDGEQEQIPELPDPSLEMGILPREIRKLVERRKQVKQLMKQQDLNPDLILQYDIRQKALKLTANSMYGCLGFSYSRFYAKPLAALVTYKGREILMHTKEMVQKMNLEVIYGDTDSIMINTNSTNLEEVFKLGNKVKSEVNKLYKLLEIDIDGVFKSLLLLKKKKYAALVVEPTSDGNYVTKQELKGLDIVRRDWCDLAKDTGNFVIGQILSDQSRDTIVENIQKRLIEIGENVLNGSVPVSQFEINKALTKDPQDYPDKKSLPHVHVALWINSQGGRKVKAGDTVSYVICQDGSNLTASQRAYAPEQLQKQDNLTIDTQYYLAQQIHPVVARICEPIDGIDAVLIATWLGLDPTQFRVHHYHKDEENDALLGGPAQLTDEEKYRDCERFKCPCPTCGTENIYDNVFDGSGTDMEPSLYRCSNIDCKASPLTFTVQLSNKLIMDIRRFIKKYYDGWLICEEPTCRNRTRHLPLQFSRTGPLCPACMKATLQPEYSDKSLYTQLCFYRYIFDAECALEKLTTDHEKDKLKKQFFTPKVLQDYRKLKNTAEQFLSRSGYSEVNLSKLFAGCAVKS
Chain of UniProt O00408 (O00408 whole entry, looked up): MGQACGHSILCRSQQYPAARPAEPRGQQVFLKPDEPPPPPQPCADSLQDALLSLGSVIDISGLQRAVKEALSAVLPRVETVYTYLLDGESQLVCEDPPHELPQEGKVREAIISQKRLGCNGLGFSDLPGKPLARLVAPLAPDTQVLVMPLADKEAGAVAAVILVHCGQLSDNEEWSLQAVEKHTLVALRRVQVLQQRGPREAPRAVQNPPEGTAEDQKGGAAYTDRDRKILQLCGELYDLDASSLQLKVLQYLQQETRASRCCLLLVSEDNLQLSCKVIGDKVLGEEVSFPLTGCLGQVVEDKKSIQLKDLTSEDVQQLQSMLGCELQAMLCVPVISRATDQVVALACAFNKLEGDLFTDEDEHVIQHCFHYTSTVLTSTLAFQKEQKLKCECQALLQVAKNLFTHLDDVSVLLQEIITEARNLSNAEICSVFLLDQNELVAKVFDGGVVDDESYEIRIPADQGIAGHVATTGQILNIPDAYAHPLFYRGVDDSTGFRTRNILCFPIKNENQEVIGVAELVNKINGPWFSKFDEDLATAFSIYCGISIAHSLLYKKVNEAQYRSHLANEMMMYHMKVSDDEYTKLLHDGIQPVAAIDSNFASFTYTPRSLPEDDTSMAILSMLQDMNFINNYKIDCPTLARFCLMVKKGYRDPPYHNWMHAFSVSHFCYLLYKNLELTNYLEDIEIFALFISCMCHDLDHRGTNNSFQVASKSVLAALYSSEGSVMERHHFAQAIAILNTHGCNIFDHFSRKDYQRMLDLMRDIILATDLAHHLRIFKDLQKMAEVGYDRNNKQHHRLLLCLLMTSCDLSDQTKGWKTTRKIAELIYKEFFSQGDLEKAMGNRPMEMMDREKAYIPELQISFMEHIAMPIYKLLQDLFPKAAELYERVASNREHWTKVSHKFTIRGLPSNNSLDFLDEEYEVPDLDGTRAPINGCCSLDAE
Chain of UniProt O00232 (O00232 whole entry, looked up): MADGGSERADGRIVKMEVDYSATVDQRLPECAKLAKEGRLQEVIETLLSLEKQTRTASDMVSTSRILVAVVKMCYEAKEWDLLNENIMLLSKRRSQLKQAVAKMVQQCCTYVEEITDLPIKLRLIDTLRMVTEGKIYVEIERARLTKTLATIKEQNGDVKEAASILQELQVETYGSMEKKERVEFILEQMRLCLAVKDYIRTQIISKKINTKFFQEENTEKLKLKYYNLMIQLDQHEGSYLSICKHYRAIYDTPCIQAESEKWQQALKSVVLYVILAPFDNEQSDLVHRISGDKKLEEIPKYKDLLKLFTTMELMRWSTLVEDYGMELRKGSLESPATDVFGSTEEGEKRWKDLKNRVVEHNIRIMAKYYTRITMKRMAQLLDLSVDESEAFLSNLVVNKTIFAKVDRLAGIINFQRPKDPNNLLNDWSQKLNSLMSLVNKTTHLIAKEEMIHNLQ
Chain of UniProt Q9Y2Y1 (Q9Y2Y1 whole entry, looked up): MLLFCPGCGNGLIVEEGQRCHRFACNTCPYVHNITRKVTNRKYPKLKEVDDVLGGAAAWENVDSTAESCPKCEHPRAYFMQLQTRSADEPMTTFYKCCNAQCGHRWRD

log2 fold change, inactive:
POLR2M (UniProt P0CAP2) -0.022, PCID2 (UniProt Q5JVF3) -0.149, PMPCA (UniProt Q10713) 0.016, POLA1 (UniProt P09884) -0.014, PDE2A (UniProt O00408) 0.061, PDCD4 (UniProt Q53EL6) -0.045, PURA (UniProt Q00577) 0.036, PPP1R14A (UniProt Q96A00) -0.023, PMM2 (UniProt O15305) -0.003, PTRH2 (UniProt Q9Y3E5) -0.003, PPP2R5E (UniProt Q16537) -0.009, PFAS (UniProt O15067) -0.218, PPP2R5A (UniProt Q15172) 0.012, PHKG2 (UniProt P15735) 0.01, PKM (UniProt P14618) -0.002, PSMD12 (UniProt O00232) -0.008, PRKAR1B (UniProt P31321) 0.119, POLR2K (UniProt P53803) 0.144, PLCB3 (UniProt Q01970) 0.026, PLIN2 (UniProt Q99541) -0.008, POTEI (UniProt P0CG38) -0.026, PTP4A1 (UniProt Q93096) 0.029, PI4K2A (UniProt Q9BTU6) 0.037, POLR3K (UniProt Q9Y2Y1) -0.061, PEX16 isoform 2 (UniProt Q9Y5Y5) -0.041, PIGT (UniProt Q969N2) 0.019, PRKAA1 isoform 2 (UniProt Q13131) -0.026, PTRHD1 (UniProt Q6GMV3) 0.064, PPIL2 (UniProt Q13356) -0.098, PEX13 (UniProt Q92968) 0.076, PSMD2 (UniProt Q13200) 0.011, PPID (UniProt Q08752) -0.046, POLD1 (UniProt P28340) 0, PDCD2L (UniProt Q9BRP1) -0.107, PRKAB1 (UniProt Q9Y478) -0.05, PSMD7 (UniProt P51665) 0.01, PYGL (UniProt P06737) -0.081

What follows are targets tested with CCn1cc(-c2ccnc3[nH]c(-c4cccc(CN(C)C)c4)cc23)c(-c2ccc(NC(=O)N(C)C)cc2)n1 in the same assay as above.
Outline: as §1

log2 fold change, inactive:
POLR2M (UniProt P0CAP2) 0.034, PCID2 (UniProt Q5JVF3) 0.035, PMPCA (UniProt Q10713) -0.095, POLA1 (UniProt P09884) -0.089, PDE2A (UniProt O00408) -0.082, PDCD4 (UniProt Q53EL6) -0.053, PURA (UniProt Q00577) 0.26, PPP1R14A (UniProt Q96A00) -0.067, PMM2 (UniProt O15305) -0.002, PTRH2 (UniProt Q9Y3E5) -0.067, PPP2R5E (UniProt Q16537) -0.165, PFAS (UniProt O15067) -0.069, PPP2R5A (UniProt Q15172) -0.046, PHKG2 (UniProt P15735) 0.043, PKM (UniProt P14618) -0.007, PSMD12 (UniProt O00232) 0.017, PRKAR1B (UniProt P31321) 0.12, POLR2K (UniProt P53803) -0.049, PLCB3 (UniProt Q01970) -0.08, PLIN2 (UniProt Q99541) -0.01, POTEI (UniProt P0CG38) 0.009, PTP4A1 (UniProt Q93096) -0.055, PI4K2A (UniProt Q9BTU6) -0.023, POLR3K (UniProt Q9Y2Y1) 0.038, PEX16 isoform 2 (UniProt Q9Y5Y5) 0.033, PIGT (UniProt Q969N2) -0.046, PRKAA1 isoform 2 (UniProt Q13131) -0.052, PTRHD1 (UniProt Q6GMV3) 0.086, PPIL2 (UniProt Q13356) -0.031, PEX13 (UniProt Q92968) 0.047, PSMD2 (UniProt Q13200) 0.07, PPID (UniProt Q08752) -0.058, POLD1 (UniProt P28340) -0.005, PDCD2L (UniProt Q9BRP1) -0.171, PRKAB1 (UniProt Q9Y478) -0.018, PSMD7 (UniProt P51665) 0.027, PYGL (UniProt P06737) 0.016
